PubChem BioAssay (EPA / NIEHS)
Active and inactive are the calls of the source. Rule for the calls: active = hit-call score of the fitted dose curve at least 0.9, where 1 is the maximum; inactive = score below 0.9.

These compounds were tested against Heat shock factor protein 1 (Homo sapiens) (UniProt Q00613) (assay: ATG_HSE_CIS: Attagene CIS-FACTORIAL HepG2 Assay for human Heat Shock Transcription Factor 1 (HSE) (AID 2282953)). Details: HepG2 HSE cis-reporter, Attagene RNA transcription; actives raise or lower the signal.
Protocol: ATG_CIS is a cell-based, multiplexed-readout assay that uses HepG2, a human liver cell line, with measurements taken at 24 hours after chemical dosing in a 24-well plate.ATG_HSE_CIS is one of 52 assay component(s) measured or calculated from the ATG_CIS assay. It is designed to make measurements of mRNA induction, a form of inducible reporter, as detected with fluorescence intensity signals by Reverse transcription polymerase chain reaction (RT-PCR) and Capillary electrophoresis technology.Data from the assay component ATG_HSE_CIS was analyzed into 1 assay endpoint. This assay endpoint, ATG_HSE_CIS, was analyzed with bidirectional fitting relative to DMSO as the negative control and baseline of activity. Using a type of inducible reporter, measures of mRNA for gain or loss-of-signal activity can be used to understand the reporter gene at the transcription factor-level as they relate to the gene HSF1. Furthermore, this assay endpoint can be referred to as a primary readout, because this assay has produced multiple assay endpoints where this one serves a reporter gene function. To generalize the intended target to other relatable targets, this assay endpoint is annotated to the dna binding intended target family, where the subfamily is heat shock protein.
Human liver HepG2 cells are transiently transfected with multiple reporter transcription units (MRTUs) in 6-well plates using FuGene 6 reagent (Roche; 3 ml FuGene/1 mg DNA). The MRTU constructs are regulated by a cis-regulating element (promoter). […] A major difference between the CIS and TRANS system is that in CIS activities of endogenous TFs are measured, whereas the TRANS assay evaluates changes in activities of exogenous, chimeric NR-Gal4 proteins. […] At the end of 24 hour incubation, total RNA was isolated using TriZol reagent (Invitrogen). The isolated RNA is then reverse-transcribed using oligo(dT) primer and Mo-MLV reverse transcriptase (Invitrogen) with DNAse I (Ambion) treatment for 30 min. The one-tenth of the produced cDNA was amplified by PCR using Taq DNA polymerase (Invitrogen) and two reporter sequence-specific primers. The PCR products were fluorescently labeled by primer extension with 6-arboxyfluorescein (6-FAM) 5'-labeled reporter sequence-specific primer (2 min at 95 C, 20 s at 68 C and 10 min at 72 C) and these products were digested with 5U of HpaI (New England Biolabs) for 2h at 37 C. The fragments were purified using Qiaquick PCR columns (Qiagen), analyzed on an ABI 3130xL genetic analyzer (Applied Biosystems) with peak positions identified by using a set of X-rhodamine (ROX)-labeled MapMarker1000 molecular weight standards (BioVentures). The raw capillary electrophoresis data was processed using Attagraph software (Attagene).

Sequence of Heat shock factor protein 1 (Homo sapiens) (Q00613 whole entry, looked up): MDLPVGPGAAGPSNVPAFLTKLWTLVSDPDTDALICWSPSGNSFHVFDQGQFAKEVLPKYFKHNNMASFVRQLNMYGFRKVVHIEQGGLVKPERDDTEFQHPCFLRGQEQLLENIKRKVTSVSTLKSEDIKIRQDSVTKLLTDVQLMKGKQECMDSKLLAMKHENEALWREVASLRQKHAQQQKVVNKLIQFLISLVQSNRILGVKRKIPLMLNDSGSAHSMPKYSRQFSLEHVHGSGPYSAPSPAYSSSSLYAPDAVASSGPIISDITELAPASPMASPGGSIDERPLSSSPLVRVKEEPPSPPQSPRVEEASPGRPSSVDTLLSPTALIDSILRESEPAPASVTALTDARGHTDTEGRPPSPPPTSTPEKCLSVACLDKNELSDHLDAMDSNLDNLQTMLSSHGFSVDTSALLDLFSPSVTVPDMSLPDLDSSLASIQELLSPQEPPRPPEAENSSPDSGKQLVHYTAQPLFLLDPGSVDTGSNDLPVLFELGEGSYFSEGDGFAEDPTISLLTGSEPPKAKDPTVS

Row | Structure (SMILES) | outcome | AC50
1 | O=C(O)CCCCCCCC(=O)O | inactive | –
2 | CCC/C=C/C=O | inactive | –
3 | CC(CN1c2ccccc2Sc2ccccc21)N(C)C (stereo not given) | inactive | –
4 | O=C(Nc1ccccc1)c1cc([N+](=O)[O-])ccc1Cl | – | 154 µM (active)
5 | CC(=O)OCc1ccc2c(c1)OCO2 | inactive | –
6 | CCCC1CCC(=O)O1 (stereo not given) | inactive | –
7 | C[C@H]1C[C@H]2[C@@H]3CCC4=CC(=O)C=C[C@]4(C)[C@@]3(F)[C@@H](O)C[C@]2(C)[C@@]1(O)C(=O)COP(=O)(O)O | inactive | –
8 | COC(=O)Cc1cccc2ccccc12 | inactive | –
9 | OCCCCCO | inactive | –
10 | CC(C)OP(=O)(CP(=O)(OC(C)C)OC(C)C)OC(C)C | inactive | –
11 | NNc1nc(-c2ccc(N)cc2)cs1 | inactive | –
12 | C=O | inactive | –
13 | OCCN1CCNCC1 | inactive | –
14 | COc1cc2ncnc(Nc3cccc(Cl)c3)c2cc1OC | inactive | –
15 | O=C(O)c1cccc([N+](=O)[O-])c1 | inactive | –
16 | OC[C@H]1O[C@H](O[C@]2(CCl)O[C@H](CCl)[C@@H](O)[C@@H]2O)[C@H](O)[C@@H](O)[C@H]1Cl | inactive | –
17 | O=C(COc1ccc(Cl)cc1)N1CCN(Cc2ccc3c(c2)OCO3)CC1 | – | 151 µM (active)
18 | CCCC(=O)c1cc(O)c(O)cc1O | inactive | –
19 | O=C[C@H](O)[C@H](O)[C@H](O)CO | inactive | –
20 | O=C(O)c1snc(Cl)c1Cl | – | 158 µM (active)

Row | Structure (SMILES) | outcome | AC50
21 | O=C(Oc1ccccc1)c1ccc(O)cc1 | inactive | –
22 | O=CCCc1ccccc1 | inactive | –
23 | CNCCCC12CCC(c3ccccc31)c1ccccc12 | inactive | –
24 | CC(=O)[C@H]1CC[C@H]2[C@@H]3CC=C4C[C@@H](O)CC[C@]4(C)[C@H]3CC[C@]12C | inactive | –
25 | O=C(O)c1ccc([N+](=O)[O-])cc1 | inactive | –
26 | O=C1C(c2[nH]c3ccc(S(=O)(=O)O)cc3c2O)=Nc2ccc(S(=O)(=O)O)cc21 | inactive | –
27 | O=C(O)CN(CCN(CC(=O)O)CC(=O)O)CCN(CC(=O)O)CC(=O)O | inactive | –
28 | CC1(CO)CN(c2ccccc2)NC1=O (stereo not given) | inactive | –
29 | Fc1c(F)c(F)c(Br)c(F)c1F | inactive | –
30 | CC1CCC(C(C)CS)CC1S (stereo not given) | inactive | –
31 | CC(C)(C#N)c1cc(Cn2cncn2)cc(C(C)(C)C#N)c1 | inactive | –
32 | O=C(O)C[C@H](O)C[C@H](O)/C=C/c1c(C2CC2)nc2ccccc2c1-c1ccc(F)cc1 | inactive | –
33 | CCCCCCOC(=O)CC | inactive | –
34 | COc1ccc(NC(=O)CC(C)=O)cc1 | inactive | –
35 | COc1nc(C)nc(N)n1 | inactive | –
36 | Cc1cccc(C)c1[N+](=O)[O-] | inactive | –
37 | CC(O)C(C)O (stereo not given) | inactive | –
38 | Cc1ccccc1C=O | inactive | –
39 | COc1ccc(Nc2ccccc2)c(C)c1 | inactive | –
40 | CC1COc2ccccc2N1C(=O)C(Cl)Cl (stereo not given) | inactive | –
